FBPA Giardia inh = qHTS Assay for Inhibitors of Fructose-1,6-bisphosphate Aldolase from Giardia Lamblia; A8B2U2; purified Giardia FBPA; Potency, µM (titrated, usually from 59.6 µM), for the others: at the top dose activity, negative = inhibition, most hits filed as inhibitors; actives 0.71% (n = 290,000); active means well fitted inhibition curve with a large enough effect; inconclusive means small, poorly fitted or top-dose-only effect, or effect the other way; further: nearly all actives have a fitted effect of over 55% in size
Target sequence (A8B2U2 whole entry, looked up): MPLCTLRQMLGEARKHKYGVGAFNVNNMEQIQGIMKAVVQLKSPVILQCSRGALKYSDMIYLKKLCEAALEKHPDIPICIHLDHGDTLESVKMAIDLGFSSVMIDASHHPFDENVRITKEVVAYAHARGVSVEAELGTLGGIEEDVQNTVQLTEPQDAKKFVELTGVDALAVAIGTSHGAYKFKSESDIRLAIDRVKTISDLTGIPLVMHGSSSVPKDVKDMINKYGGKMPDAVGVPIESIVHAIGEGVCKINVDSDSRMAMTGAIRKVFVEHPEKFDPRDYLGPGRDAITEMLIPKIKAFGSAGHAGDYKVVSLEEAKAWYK
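Giardia FBPA (40 nM reagent) was preincubated 10 min at RT with compound (up to 57.5 uM final), then substrate plus GAPDH/TPI/NAD/arsenate coupling system with diaphorase/resazurin was added; resorufin fluorescence (525/598 nm) was read after 20 min.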
Vaccinia Venus = qHTS for Stage-Specific Inhibitors of Vaccinia Orthopoxvirus: Venus Reporter Primary qHTS; actives 0.46% (n = 330,000); Potency, µM (series often up to 36.5 µM), for the others: at the highest dose activity change, negative = inhibition, most hits filed as inhibitors; AID 720580, 2013; Vaccinia virus Venus reporter expression, fluorescence; calls by dose curve; tested in A549 cells; further: nearly all actives have a fitted effect of over 30% in size
VACV mCherry inh = qHTS for Stage-Specific Inhibitors of Vaccinia Orthopoxvirus: mCherry Reporter Primary qHTS; Vaccinia virus mCherry reporter infection, fluorescence; Potency, µM (series often up to 36.5 µM), inactives show top-dose activity change, negative = inhibition, actives largely listed as inhibitors; actives 0.63% (n = 310,000); calls by dose curve; tested in A549 cells; further: nearly all actives have a fitted effect of over 35% in size
FMDV inh = High Throughput Screening for Foot and Mouth Disease Virus Antivirals. actives 1.2% (n = 410,000). Potency, µM (top dose mostly 57.9 µM), without a hit: at the top dose activity change, negative = inhibition, actives largely listed as inhibitors. FMDV antiviral cell-based qHTS. AID 1159524, 2015; calls by dose curve; tested in HEK293T cells; further: read-out not given here; nearly all actives have a fitted effect of over 45% in size
* marks the source's active call; other numbers are inactive results; i = inactive; ? = inconclusive; · = no result given; ! = not confirmed by another sample. Compounds with a hit are over-represented: about 2.2% of the library has one in this group of screens. On the % scale 0 is the no-effect control and ±100 the full control effect; potency means the concentration at half of the fitted maximal effect.

SMILES	FBPA Giardia inh	Vaccinia Venus	VACV mCherry inh	FMDV inh
O=CC(=O)c1ccc(F)cc1	·	-7.1%	-15.4%	·
Cc1ccc2c(=O)c3cccc(CC(=O)O)c3oc2c1C	27.4%	·	·	·
Cc1[nH]n(-c2ccccc2)c(=O)c1N=Nc1cccc(Cl)c1	?	·	·	72.1%
CC(C)C[C@@H]1NC(=O)[C@H](CCCN)NC(=O)[C@H](C(C)C)NC(=O)[C@@H]2CCCN2C(=O)[C@@H](Cc2ccccc2)NC(=O)[C@H](CC(C)C)NC(=O)[C@H](CCCN)NC(=O)[C@H](C(C)C)NC(=O)[C@@H]2CCCN2C(=O)[C@@H](Cc2ccccc2)NC1=O	·	?	4.47µM*	6.31µM*
Nc1ncnc2c1c(I)cn2C1OC(CO)C(O)C1O (stereo not drawn)	0.6%	?	15.8µM*!	-11.3%
CCCCC/C=C\C=C\C(O)CCCCCCCC(=O)O (stereo not drawn)	0.4%	·	·	·
Cc1oc(-c2cccc(Cl)c2)nc1CN1CCC(C(=O)N2CCN(c3ccccn3)CC2)CC1	·	-23.2%	-27.4%	20µM*
CC1CCN(S(=O)(=O)c2ccc(C(=O)Nc3nnc(C4=COCCO4)o3)cc2)CC1	·	·	·	-24.4%
CC[N+](C)(C)c1ccc(/C=C/c2ccncc2)cc1	·	i	140.2%	·
COc1cc(OC)c(-c2nn3c(-c4n[nH]c5c4CCC5)nnc3s2)cc1OC	·	?	7.08µM*!	·
Cc1cc2c(NC(=O)Nc3ccccc3)cccc2nn1	5µM*	-2.5%	-8.7%	0.4%
Cc1ccc(S(=O)(=O)Nc2cccc3c2O[C@H](CN(C)Cc2ccc(-c4ccccc4)cc2)[C@@H](C)CN([C@H](C)CO)C3=O)cc1	·	?	?	-15.9%
Cc1csc(NC(=O)c2ccc(OCC3CCCO3)cc2)n1 (stereo not drawn)	-11.3%	-3.7%	-12.4%	-67.5%
Cc1c(C(=O)Nc2ccc(Br)cc2)cnn1C	-7.7%	-2.3%	-8.5%	20.7%
O=C(O)c1cc(N/N=C/c2ccc3c(c2)OCO3)ccc1Cl	4.2%	-7.8%	-17.0%	14.1µM*
O=C(/C=C/c1ccc(N2CCCCC2)c([N+](=O)[O-])c1)c1ccc(S(=O)(=O)N2CCCC2)cc1	2.4%	-11.5%	-3.9%	20µM*
Cc1onc(-c2ccccc2)c1C(=O)Nc1ccc(OC(C)C)cc1	-0.7%	-3.6%	10.0%	0.708µM*
Nc1ccc(C=O)cc1	·	-10.9%	-2.7%	·
COc1ccc(-c2nc(C#N)c(NCc3ccc(F)cc3)o2)cc1OC	0.0%	12.6µM*	·	?
Cc1[nH]c2ccccc2c1C(=O)COC(=O)C1CC(O)CN1S(=O)(=O)c1ccc(Cl)cc1 (stereo not drawn)	·	-11.0%	i	0.0%
O=[N+]([O-])c1ccc(Sc2ccccn2)nc1	-5.0%	?	?	-1.9%
CCN1C(=O)/C(=C/c2nc3ccccc3c(=O)n2-c2ccccc2)c2ccccc21	-4.0%	?	·	25.1µM*
C[C@@H]1[C@H](c2ccccc2)OCCS(=O)(=O)N1Cc1cccc(C(F)(F)F)c1	·	-10.6%	-15.3%	·
Cc1ccc2nc(C(Cl)(Cl)Cl)nc(N/N=C/c3ccc([N+](=O)[O-])cc3)c2c1	·	3.6%	i	22.4µM*
CC(=O)c1cccc(N=c2scc(-c3ccc(S(=O)(=O)N4CCOCC4)cc3)n2CCO)c1	-8.5%	?	?	20µM*
CCCCC1OC23CCCCC2C(C#N)(C#N)C1(C#N)C(=N)O3 (stereo not drawn)	?	1.0%	-0.9%	0.0%
COc1ccc2cc(CN(Cc3ccco3)Cc3nnnn3C3CCCCC3)c(=O)[nH]c2c1	-8.0%	-27.3%	-2.4%	-14.5%
Cc1nc2cnc(N3CCOCC3)nc2n(CCc2ccccc2)c1=O	9.7%	·	·	-15.4%
COC(=O)c1cnn(-c2ccc(Cl)cc2)c1/C=N/NC(N)=S	-5.2%	-20.0%	-2.8%	14.1µM*
CCOc1ccccc1N1C(=O)NC(=O)/C(=C/c2ccc3c4c(cccc24)CC3)C1=O	-21.5%	-11.3%	·	39.8µM*
